Data on 33 compounds can be found in PubChem BioAssay (NCATS).

Results filed as inconclusive are left out. A call without a number means that no potency is given here. Unmarked numbers belong to inactive results. Calls of active or inactive are those of the source. Calls follow the shape of the dose curve; as a rule, active = well fitted cell-killing curve with a large enough effect; inconclusive = small, poorly fitted or top-dose-only effect, or effect the other way; inactive = flat fitted curve, though single readings scatter.
Potency is read from the fitted curve at half-maximal effect.

This experiment relates to C33A. The experiment can be described thus: Primary qHTS to identify gynecologic anti-cancer compounds using libraries of approved drugs and bioactive compounds (AID 1345084). Also: nearly all actives have a fitted effect of over 55% in size. The note with it: Gynecologic cancer cell panel viability, ATPlite luminescence, 48 h; series mostly up to 57.5 µM. The procedure, abridged:
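Cell viability after 48 h drug treatment, ATPlite luminescence readout; five doses.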
On the technique in general: In qHTS, concentration-response curves come from the screen itself.
As to `CC1OC(OC2C(O)COC(O[C@@H]3[C@@H](O)[C@@H](O)[C@H](OC4C(OC(=O)[C@]56CCC(C)(C)CC5C5=CCC7[C@@]8(C)C[C@H](O)[C@H](OC9OC(CO)C(O)C(O)C9O)[C@@](C)(CO)C8[C@H](O)C[C@@]7(C)[C@]5(C)CC6)OCC(O)C4O)O[C@H]3C)C2O)C(O)C(O)C1O` (stereo partly drawn), the activity change, negative = cytotoxicity is -9.28% [at 6.55 µM].
Consider `CCCSc1nc(N[C@@H]2C[C@H]2c2ccc(F)c(F)c2)c2nnn([C@@H]3C[C@H](OCCO)[C@@H](O)[C@H]3O)c2n1`, for which the Potency entry was “inactive”.
Take `C[C@H](Oc1cc(-n2cnc3ccc(CN4CCN(C)CC4)cc32)sc1C(N)=O)c1ccccc1C(F)(F)F`: the Potency is 15.8 µM (active).
Turning to `C[C@@H](O[C@H]1OCCN(Cc2nn(P(=O)(O)O)c(=O)[nH]2)[C@H]1c1ccc(F)cc1)c1cc(C(F)(F)F)cc(C(F)(F)F)c1`, the Potency entry is “inactive”.
The same measure, in the same setting: under `COC1CC(=O)C23C(=O)NC(Cc4c[nH]c5ccccc45)C2C(C)C2(C)OC2C3/C=C/CC(C)CC1O` (stereo not drawn) stands “inactive”; under `Cc1cc(OCCCS(C)(=O)=O)cc(C)c1-c1cccc(COc2ccc(C3=CC(=O)NS3=O)cc2)c1` (stereo not drawn), “inactive”.
With `C=C1[C@H]2CC[C@H](C(=O)O)[C@@]23CC[C@H](C3)C1(C)C`, the Potency entry is “inactive”.
As for `CC(C)(O)C1Cc2c(ccc(C(=O)CCc3ccccc3)c2O)O1` (stereo not drawn), the Potency is 11.2 µM (active).
The same measure, in the same setting: under `Cn1ncc(Cl)c1-c1cc(C(=O)N[C@H](CN)Cc2ccc(F)c(F)c2)sc1Cl` stands 5.62 µM (active).
Still for that read-out and setting: the entry for `C/C1=C\[C@@H](C)C[C@@H](C)[C@@H](Cc2cnco2)OC(=O)/C(C)=C/[C@@H](C)C[C@@H](C)[C@@H](Cc2cnco2)OC1=O` is “inactive”; for `C=CC(=O)N1CCCC(n2nc(-c3ccc(Oc4ccccc4)cc3)c3c(N)ncnc32)C1` (stereo not drawn) it is “inactive”; for `CCC(CC)C(c1ccc(Nc2nc3ccccc3s2)cc1)n1cncn1` (stereo not drawn) it is 25.1 µM (active).
On the same count and under the same terms, under `C=C[C@@]1(C)CCC2C(=CCC3[C@]2(C)CCC[C@@]3(C)C(=O)O)C1` (stereo partly drawn) stands “inactive”; under `COc1ccc(C[C@H]2COC(=O)[C@@H]2Cc2ccc(O[C@@H]3O[C@H](CO)[C@@H](O)[C@H](O)[C@H]3O)c(OC)c2)cc1OC`, “inactive”.
Consider `CN(C)C(=O)NC1(c2ccccc2)CCN(CCC[C@]2(c3ccc(Cl)c(Cl)c3)CCCN(C(=O)c3ccccc3)C2)CC1`, for which the Potency result was “inactive”.
`CN(C)c1cccc(Oc2cnc(Nc3cccc(O)c3)nc2)c1`: the Potency result is “inactive”.
With `CCCc1cc(C)[nH]c(=O)c1CNC(=O)c1cc(-c2ccc(N3CCN(C(C)C)CC3)nc2)cc2c1cnn2C(C)C`, the Potency entry is “inactive”.
On the same count and under the same terms, the entry for `FC(F)(F)c1ccccc1-c1cc(C(F)(F)F)c2nc(C3=NOC4(CCCCC4)C3)[nH]c2c1` is “inactive”; for `O=C(NCCCNC(=O)c1ccc[nH]c1=O)c1cc(-c2ccccc2)on1` it is “inactive”; for `CC(C)NCCCn1c(Sc2cc3c(cc2I)OCO3)nc2c(N)ncnc21` it is 1.58 µM (active).
Same read-out and setting: the figure for `C=C1CC2OC(=O)C(=C)C2C(OC(=O)/C(C)=C\C)CC2(C)OC1=CC2=O` (stereo not drawn) is 11.2 µM (active); for `Nc1ncnc2c1nc(Cl)n2C1OC2COP(=O)(O)OC2C1O` (stereo not drawn) it is 7.94 µM (active); for `O=C(C1CCCCC1)N(CCN1CCN(c2ccccc2O)CC1)c1ccccn1` it is “inactive”.
For `CC(=O)O[C@@]12CO[C@@H]1C[C@H](O)[C@@]1(C)C(=O)[C@H](O)C3=C(C)[C@@H](OC(=O)[C@H](O)[C@@H](NC(=O)OC(C)(C)C)c4ccccc4)C[C@@](O)([C@@H](OC(=O)c4ccccc4)C12)C3(C)C` (stereo partly drawn), the Potency result was “inactive”.
`Cn1sc(=O)n(Cc2ccccc2)c1=O`: the Potency result is “inactive”.
The same measure, in the same setting: under `Cc1[nH]c(/C=C2\C(=O)Nc3cc(-c4ccccc4)ccc32)c(C)c1CCC(=O)O` stands “inactive”.
Same read-out and setting: the entry for `COC(CCc1ccc(O)cc1)CC(=O)CCc1ccc(O)cc1` (stereo not drawn) is “inactive”; for `Cc1ccc(O)cc1Nc1ccnc(Nc2cccc(C(N)=O)c2)n1` it is “inactive”; for `NCC1CCN(c2nccc(-c3ccc4ccccc4c3)n2)CC1` it is 28.2 µM (active).
The same measure, in the same setting: the entry for `C[C@@H](N[C@H]1CCCC[C@@H]1NC(=O)c1ccc(Cl)cc1)c1cccc2ccccc12` is “inactive”.
Take `COC(=O)CC1OC(C)C2=C(O)c3c(O)cccc3C(=O)C23OC13` (stereo not drawn): the Potency is 12.6 µM (active).
Take `O=C(Nc1nc2cc(C(F)(F)F)cc(NC3CC3)n2n1)c1cccnc1`: the Potency entry was “inactive”.
In the case of `C/C=C(/C)C(=O)O[C@H]1[C@H](OC(=O)/C(C)=C\C)[C@@]23C(CC1(C)C)[C@]1(CCC4[C@@]5(C)CC[C@H](O[C@@H]6O[C@H](C(=O)O)[C@@H](O)[C@H](O[C@@H]7O[C@H](CO)[C@H](O)[C@H](O)[C@H]7O[C@@H]7O[C@@H](C)[C@H](O)[C@@H](O)[C@H]7O[C@@H]7OC[C@@H](O)[C@H](O)[C@H]7O)[C@H]6O[C@@H]6O[C@H](CO)[C@H](O)[C@H](O)[C@H]6O)C(C)(C)C5CC[C@@]4(C)[C@]1(C)C[C@H]2O)O[C@H]3O` (stereo partly drawn), the activity change, negative = cytotoxicity is -26.4% [at 6.55 µM].
